Screening data from PubChem BioAssay.
Hits are enriched below; roughly 1.3% of the tested compounds scored in any of these assays.
SRC1 inh – SRC1 coactivator transcriptional activity inhibitors, primary screen, cell-based, luminescence; HEK293 GAL4-SRC1 luciferase reporter; 360,000 compounds, 0.12% hits; AID 588354, 2011; inhibition, % at 3.6 µM; Nuclear receptor coactivator 1 (Homo sapiens), Q15788;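 active = inhibition above the campaign mean plus 3 SD, with each screening campaign given its own cutoff, cut at about 60% in these data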
NR5A2 inv ag – LRH-1 (NR5A2) inverse agonists, primary screen, cell-based, luminescence, HEK293T, StAR-luciferase reporter | Nuclear receptor subfamily 5 group A member 2 (Homo sapiens), O00482 | LRH-1 transfected, 24 h | inhibition, % at 3.6 µM | 360,000 compounds, 0.13% hits;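 active = inhibition above the mean inhibition of all tested compounds plus 3 SD, cut at about 73% in these data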
Gli-Sufu antag – Gli-Sufu pathway antagonists, primary screen, luciferase luminescence, Sufu-KO-LIGHT cells, uHTS; AID 588413, 2011; inhibition, % at 5 µM; 340,000 compounds, 0.74% hits; Sufu-KO-LIGHT fibroblasts, Gli luciferase reporter luminescence;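 active = inhibition above about 55%, limit read from the data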
SRC2 inh – inhibition of GAL4-SRC2 driven luciferase reporter, primary screen, SRC2 inhibitor project, cell-based, luminescence; Nuclear receptor coactivator 2 (Homo sapiens), Q15596; HEK293 GAL4-SRC2 luciferase reporter; inhibition, % at 9 µM; 370,000 compounds, 0.17% hits; AID 651957, 2012;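 active = inhibition above the mean inhibition of all tested compounds plus 3 SD, set per campaign, cut at about 52% in these data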
NCOA3 inh – SRC3 coactivator transcriptional activity inhibitors, primary screen, cell-based, luminescence | inhibition, % at 3.6 µM | HEK293 GAL4-SRC3 luciferase reporter | 360,000 compounds, 0.17% hits | Nuclear receptor coactivator 3 (Homo sapiens), Q9Y6Q9;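 active = inhibition above a per-campaign cutoff, the mean of all compounds plus 3 SD, cut at about 60% in these data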;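 note: higher means less SRC3-driven luciferase light from the GAL4 reporter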
COUP-TFII inh – NR2F2 transcriptional activity inhibitors, primary screen, cell-based, luciferase reporter, HEK293T, luminescence | COUP transcription factor 2 (Homo sapiens), P24468 | HEK293T NGFI-A luciferase reporter | inhibition, % at 8.6 µM | 370,000 compounds, 0.7% hits | AID 686940, 2013;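 active = inhibition above a per-plate cutoff, mean inhibition of test wells between control levels plus 3 SD, cut at about 38% in these data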;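 note: cells cotransfected with COUP-TFII expression vector driving the NGFI-A reporter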
Gli antag conf – Gli-SUFU pathway antagonists, confirmation, single concentration, luciferase luminescence, Sufu-KO-LIGHT cells | shares compounds with Gli-Sufu antag | Gli luciferase reporter | inhibition, % at 5 µM | 2,500 compounds, 40% hits | AID 602428, 2012;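 active = mean inhibition at 5 µM reaching about 45%, limit read from the data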
SufuKO cytotox – cytotoxicity in Sufu-KO-LIGHT cells, confirmation, cytotoxicity control for Gli-SUFU antagonist project, cell-based, ATP luminescence, single concentration; 2,500 compounds, 32% hits; cytotoxicity, % at 5 µM; shares compounds with Gli-Sufu antag; AID 651994, 2013;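 active = mean cytotoxicity at 5 µM above about 25%, limit read from the data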;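 note: cells exposed to compound overnight for roughly 16 to 18 hours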
Wnt3a counter – Wnt3a reporter signal inhibition, confirmation, counter-screen for Gli-SUFU antagonist project, Wnt-LIGHT cells, luminescence, single concentration; inhibition, % at 6.25 µM; AID 651995, 2013; 2,500 compounds, 20% hits; shares compounds with Gli-Sufu antag; Wnt3a-driven luciferase reporter;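 active = mean inhibition above about 25%, limit read from the data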
Numbers stand for hits; – = inactive; · = not tested or not shown; ! = not active in a repeat.

SMILES	SRC1 inh	NR5A2 inv ag	Gli-Sufu antag	SRC2 inh	NCOA3 inh	COUP-TFII inh	Gli antag conf	SufuKO cytotox	Wnt3a counter
CCOC(=O)Cn1cc(CN2CCS(=O)(=O)N(Cc3ccc(Cl)cc3)C(C(=O)OC)C2)nn1 (stereo unspecified)	·	·	·	–	·	–	·	·	·
CC(SC(C)C(=O)NN=Cc1cccc(Cl)c1)C(=O)NN=Cc1cccc(Cl)c1 (stereo unspecified)	–	–	–	–	–	–	·	·	·
O=C(c1ccc(Cl)c(Cl)c1)N1CCC(Oc2cccnc2)CC1	·	·	·	–	·	–	·	·	·
COC[C@@H](OC(C)=O)[C@H]1OCc2ccccc2[C@@H]1/C=C/c1ccccc1	·	·	·	–	·	–	·	·	·
CCC(C)CCN1C(N(C)C)=NC[C@@H]1CC(C)C (stereo partly specified)	–	–	70.7	–	–	–	55.9	–	–
CN(C)CCCNc1nc(-c2ccc(Cl)cc2)nc2ccccc12	–	–	69	–	–	–	–	27	–
COc1ccc(NC(=O)CN(C)C(=O)c2c(-c3ccccc3Cl)noc2C)cc1	–	–	–	–	–	–	·	·	·
O=C(Nc1nc(-c2cccs2)cs1)c1cccc(S(=O)(=O)N2CCCCCC2)c1	–	–	61	–	–	–	58	–	–
Cc1cccc(-n2ncc3c2CCCC3NC(=O)C2=CC(=O)CC(C)(C)O2)c1C (stereo unspecified)	–	–	58	–	–	–	–	31	–
O=C(Nc1c(C(=O)C2CC2)oc2ccccc12)c1ccc(Cl)cc1	–	–	86	–	–	–	–	–	–
CCn1c(SCc2nc3ccccc3c(=O)[nH]2)nc2ccccc21	–	–	56	–	–	–	–	26	–
CC(C)[C@H](N)C(=O)N[C@H](C(=O)N1CCC2CCN(S(=O)(=O)c3ccccc3)CC21)C(C)C (stereo partly specified)	·	·	·	–	·	–	·	·	·
COc1ccc(CNC(=O)C2CCN(S(=O)(=O)N3CCC4(CC3)OCCO4)CC2)c(OC)c1	–	–	99	–	–	–	–	–	–
C=CCN1C[C@@H](COCc2ccccc2)Oc2cc(F)ccc2S1(=O)=O	·	·	·	–	·	–	·	·	·
O=C(/C=C/c1ccccc1Cl)Nc1cccc(S(=O)(=O)NC2=NCCCCC2)c1	–	–	–	–	–	–	–	–	–
CC1Cc2cc(S(=O)(=O)N3CCN(c4ccc(Cl)cc4)CC3)ccc2N1C(=O)C1CC1 (stereo unspecified)	–	–	–	–	–	–	·	·	·
COc1ccc(S[C@]2(C(=O)N3CCOCC3)CC(=O)N(c3ccccc3)[C@@H]2c2ccc(OC)cc2)cc1	·	·	·	–	·	–	·	·	·
CCN1CCc2c(sc(NC(=O)c3cc4ccccc4cc3OC)c2C(N)=O)C1	–	–	69	–	–	–	–	–	–
CNS(=O)(=O)c1cccc(C(=O)OCC(=O)c2cc(C)n(CC3CCCO3)c2C)c1 (stereo unspecified)	–	–	–	–	–	–	67.7	–	–
O=S(=O)(NCCc1ccccc1)c1ccc(-n2cnnn2)cc1	–	–	–	–	–	–	–	–	–
CN(C)CCn1c2ccccc2c2nc3ccc([N+](=O)[O-])cc3cc21	–	–	–	–	–	–	–	–	–
CC(=O)c1ccc(NC(=S)N2CCN(C(=S)Nc3ccc(C(C)=O)cc3)C(C)C2)cc1 (stereo unspecified)	–	–	58.0	–	–	–	–	31.4	–
Cc1cccc(-c2nc(NCCCN(C)C)c3ccccc3n2)c1	–	–	55	–	–	–	–	–	–
CCn1c(=O)n(CC)c2cc(N3CCCC3)c(NC(=O)c3ccc(C)c([N+](=O)[O-])c3)cc21	–	–	–	–	–	–	52.9	34.7	–
